# From PubChem BioAssay AID1159580 (chemical genetic matrix, 2015)
# About 2,000 (36%) of roughly 5,500 compounds were called active. Another 18% or so got no clear call; they are omitted. The list shows a part of the results. Values without a mark were called inactive. Cut-off read from the data, not from the text of the source: active = normalized growth mostly below about 0.91 (no sharp cut-off); inconclusive = no clear call, values can overlap the other calls; inactive = mostly above about 0.92.
# Assay: chemical genetic growth profiling, strain panel (AID 1159580);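 note: tested at 20 µM; growth read once vehicle control cultures reached saturation at 30 °C; 1 = growth at the plate median or of vehicle wells; lower values mean less growth of the strain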
# Conditions: S. cerevisiae deletion strains, growth OD
structure (smiles),measurement,setting,value
C[C@]12CCC3C(CC[C@H]4C[C@H](OS(=O)(=O)O)CC[C@]34C)C1CCC2=O (some centres not stated),normalized growth,"locus YAL021C, strain ccr4, active compounds read low",1.02
same,normalized growth,"locus YAL026C, strain drs2, active compounds read low",1.05
same,normalized growth,"locus YAL030W, strain snc1, active compounds read low",1.05
same,normalized growth,"locus YBL061C, strain skt5, active compounds read low",1.05
same,normalized growth,"locus YBR009C, strain hhf1, active compounds read low",1.06
same,normalized growth,"locus YBR023C, strain chs3, active compounds read low",1.05
same,normalized growth,"locus YBR171W, strain sec66, active compounds read low",1.08
same,normalized growth,"locus YBR231C, strain swc5, active compounds read low",1.06
same,normalized growth,"locus YBR279W, strain paf1, active compounds read low",1.03
same,normalized growth,"locus YCL011C, strain gbp2, active compounds read low",1.05
same,normalized growth,"locus YCL016C, strain dcc1, active compounds read low",1.04
same,normalized growth,"locus YCL061C, strain MRC1, active compounds read low",1.05
same,normalized growth,"locus YCL069W, strain vba3, active compounds read low",1.04
same,normalized growth,"locus YCR088W, strain abp1, active compounds read low",1.04
same,normalized growth,"locus YDL005C, strain med2, active compounds read low",1.06
same,normalized growth,"locus YDL040C, strain nat1, active compounds read low",1.04
same,normalized growth,"locus YDR001C, strain nth1, active compounds read low",1.04
same,normalized growth,"locus YDR069C, strain doa4, active compounds read low",1.05
same,normalized growth,"locus YDR137W, strain rgp1, active compounds read low",1.05
same,normalized growth,"locus YDR159W, strain sac3, active compounds read low",1.08
same,normalized growth,"locus YDR195W, strain ref2",1.06
same,normalized growth,"locus YDR297W, strain sur2, active compounds read low",1.05
same,normalized growth,"locus YDR334W, strain swr1, active compounds read low",1.05
same,normalized growth,"locus YDR335W, strain msn5, active compounds read low",1.04
same,normalized growth,"locus YDR392W, strain spt3, active compounds read low",1.07
same,normalized growth,"locus YEL003W, strain gim4, active compounds read low",1.03
same,normalized growth,"locus YEL037C, strain rad23, active compounds read low",1.04
same,normalized growth,"locus YEL061C, strain CIN8 (second series), active compounds read low",1.05
same,normalized growth,"locus YER015W, strain faa2, active compounds read low",1.05
same,normalized growth,"locus YER016W, strain bim1, active compounds read low",1.04
same,normalized growth,"locus YER111C, strain swi4, active compounds read low",1.06
same,normalized growth,"locus YER155C, strain BEM2 (second series), active compounds read low",1.06
same,normalized growth,"locus YFR010W, strain ubp6, active compounds read low",1.05
same,normalized growth,"locus YGL167C, strain pmr1, active compounds read low",1.06
same,normalized growth,"locus YGL173C, strain kem1, active compounds read low",1.04
same,normalized growth,"locus YGL227W, strain vid30, active compounds read low",1.05
same,normalized growth,"locus YGL240W, strain doc1, active compounds read low",1.04
same,normalized growth,"locus YGL253W, strain hxk2, active compounds read low",1.04
same,normalized growth,"locus YHR013C, strain ard1, active compounds read low",1.12
same,normalized growth,"locus YHR027C, strain rpn1, active compounds read low",1.05
same,normalized growth,"locus YHR142W, strain chs7, active compounds read low",1.05
same,normalized growth,"locus YJL092W, strain hpr5, active compounds read low",1.05
same,normalized growth,"locus YJL095W, strain BCK1 (second series), active compounds read low",1.04
same,normalized growth,"locus YJL115W, strain asf1, active compounds read low",1.06
same,normalized growth,"locus YJL129C, strain trk1, active compounds read low",1.11
same,normalized growth,"locus YJL154C, strain vps35, active compounds read low",1.04
same,normalized growth,"locus YJL164C, strain tpk1, active compounds read low",1.05
same,normalized growth,"locus YJL166W, strain qcr8, active compounds read low",1.05
same,normalized growth,"locus YJL187C, strain SWE1, active compounds read low",1.05
same,normalized growth,"locus YKL160W, strain elf1, active compounds read low",1.03
same,normalized growth,"locus YKR026C, strain gcn3, active compounds read low",1.06
same,normalized growth,"locus YKR091W, strain srl3, active compounds read low",1.04
same,normalized growth,"locus YLL001W, strain dnm1, active compounds read low",1.05
same,normalized growth,"locus YLL026W, active compounds read low",1.05
same,normalized growth,"locus YLL041C, strain sdh2, active compounds read low",1.05
same,normalized growth,"locus YLR027C, strain aat2, active compounds read low",1.05
same,normalized growth,"locus YLR221C, strain rsa3, active compounds read low",1.05
same,normalized growth,"locus YLR258W, strain gsy2, active compounds read low",1.06
same,normalized growth,"locus YLR262C, strain YPT6 (second series), active compounds read low",1.04
same,normalized growth,"locus YLR320W, strain mms22, active compounds read low",1.06
same,normalized growth,"locus YLR342W, strain FKS1, active compounds read low",1.06
same,normalized growth,"locus YLR357W, strain rsc2, active compounds read low",1.06
same,normalized growth,"locus YLR370C, strain arc18, active compounds read low",1.05
same,normalized growth,"locus YLR384C, strain iki3, active compounds read low",1.05
same,normalized growth,"locus YML120C, strain ndi1, active compounds read low",1.05
same,normalized growth,"locus YMR058W, strain fet3, active compounds read low",1.04
same,normalized growth,"locus YMR125W, strain sto1, active compounds read low",1.05
same,normalized growth,"locus YMR129W, active compounds read low",1.05
same,normalized growth,"locus YMR205C, strain PFK2, active compounds read low",1.07
same,normalized growth,"locus YMR231W, strain pep5, active compounds read low",1.03
same,normalized growth,"locus YNL071W, strain lat1, active compounds read low",1.05
same,normalized growth,"locus YNL209W, strain ssb2, active compounds read low",1.04
same,normalized growth,"locus YNL248C, strain rpa49, active compounds read low",1.04
same,normalized growth,"locus YNL322C, strain KRE1 (second series), active compounds read low",1.04
same,normalized growth,"locus YNR049C, strain mso1, active compounds read low",1.05
same,normalized growth,"locus YOR001W, strain rrp6, active compounds read low",1.04
same,normalized growth,"locus YOR070C, strain gyp1, active compounds read low",1.06
same,normalized growth,"locus YOR080W, strain dia2, active compounds read low",1.07
same,normalized growth,"locus YOR083W, strain WHI5, active compounds read low",1.04
same,normalized growth,"locus YOR106W, strain vam3, active compounds read low",1.03
same,normalized growth,"locus YOR265W, strain rbl2, active compounds read low",1.08 [resistant] (active)
same,normalized growth,"locus YOR270C, strain vph1, active compounds read low",1.1
same,normalized growth,"locus YOR290C, strain snf2, active compounds read low",1.04
same,normalized growth,"locus YPL051W, strain arl3, active compounds read low",1.05
same,normalized growth,"locus YPL078C, strain atp4, active compounds read low",1.03
same,normalized growth,"locus YPL106C, strain sse1, active compounds read low",1.1
same,normalized growth,"locus YPL240C, strain hsp82, active compounds read low",1.04
